Most compounds without a hit are left out; they make up all but 3.2% or so of the library.
Cardio protect: modulators protecting cardiomyocytes from myocardial damage. H9c2 cardiomyocytes, H2O2 injury protection, ATPLite, 2 h. protection from H2O2 cell death, % at 20 µM. 0.63% of 360,000 active;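 active = compounds giving at least 50% protection of heart cells from peroxide-induced death in the single-dose screen, raw or plate-pattern-corrected value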;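 also: 0% = DMSO wells with peroxide and 100% = DMSO wells without peroxide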
CRFR2-BP antag: CRF-BP/CRF-R2 complex antagonism. HEK293 CRF-R2/CRF-BP, CRF-induced calcium fluorescence. inhibition, % at 11.8 µM. 0.59% of 350,000 active;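 active = inhibition of the ligand-induced calcium signal above about 50% at the single tested concentration, limit read from the data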
FAS TE block: FAS thioesterase (human) inhibition. P49327. recombinant FAS-TE, OMFH fluorogenic substrate, fluorescence endpoint. inhibition, % at 15 µM. 0.67% of 360,000 active. AID 602261;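 active = compounds whose normalised, plate-corrected inhibition of enzyme fluorescence in the single-dose primary screen is 50% or more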;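 also: 0% = DMSO with enzyme and 100% = substrate without enzyme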
CRFR2-BP ag: CRF-BP/CRF-R2 complex agonism | 0.46% of 350,000 active | activation, % at 13.2 µM | AID 588473 | HEK293 CRF-R2/CRF-BP, calcium dye fluorescence (FLIPR); percent of saturating CRF peptide response;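 active = activation of at least 50%, plus an integration ratio under a set limit after plate pattern correction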;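 also: plate controls were neutral control wells without compound for no effect and CRF at EC100 for full effect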
PfG6PD inh: PfG6PD (Plasmodium falciparum) enzyme inhibition | PfGluPho enzyme, NADPH resazurin-diaphorase fluorescence | inhibition, % at 20 µM | 0.78% of 350,000 active | AID 504690;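 active = inhibition reaching at least a set limit at 20 µM in the primary screen, cut at about 59% in these data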;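 also: 0% = DMSO wells with substrate and 100% = DMSO wells lacking glucose-6-phosphate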
aDG glyco act: alpha-DG glycosylation activation; activation, % at 10 µM; Pro5-aDG cells, alpha-DG glycosylation AlphaScreen (IIH6); 0% Pro5, 100% B10-LARGE cell signal; AID 624168; 0.22% of 360,000 active;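 active = activation of at least 8% versus controls, or a plate z-score of at least 8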;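 also: Pro5 are CHO cells carrying HIG-tagged alpha-DG that lacks glycosylation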
An asterisk follows results filed as active; nt = no result given.

SMILES | Cardio protect | CRFR2-BP antag | FAS TE block | CRFR2-BP ag | PfG6PD inh | aDG glyco act
COc1ccc2[nH]c(=O)c(CN(c3ccccc3OC)S(=O)(=O)c3ccccc3)cc2c1 | 67.6* | -12.6 | 15.5 | 0.5 | -0.7 | 0.0
Cc1nc2c(C)cccc2cc1C(=O)N/N=C/c1ccc(O)cc1 | -1.7 | 71.1* | -2.5 | -10.7 | 18.9 | -0.3
CCOC(=O)CCCC(=O)Nc1ncnc2c1C(c1ccccc1)c1c(ccc3ccccc13)O2 (stereo unspecified) | 21.8 | -5.2 | 18.8 | -0.2 | 7.0 | 0.3
CC(C)CSC1=NSC2=NC(=O)/C(=C\c3coc4ccccc4c3=O)C(=N)N12 | -10.8 | -332.8 | -66.5 | 313.6* | -24.2 | -0.1
O=C(CCc1nc2ccccc2c(=O)[nH]1)N1CCN(C/C=C/c2ccccc2)CC1 | 59.3* | -33.3 | -1.8 | -1.0 | 9.1 | 1.3
C[C@@H](C(=O)Nc1nccs1)N1C(=O)C2CC=CCC2C1=O (stereo partly specified) | 7.0 | 3.1 | -10.1 | -0.3 | 6.9 | 0.0
CCc1cc(CNC(=O)CCc2nnc(CCCc3ccccc3)o2)on1 | -2.3 | 7.3 | -1.4 | -1.6 | 22.6 | 0.0
CN(/N=C/c1ccc(-c2ccc([N+](=O)[O-])cc2)o1)c1ccccc1 | -3.9 | -92.5 | 38.6 | 79.5* | 14.1 | -0.3
COc1ccc(C(NC(=O)c2ccc(=O)[nH]c2)C(=O)Nc2ccc(C(C)C)cc2)cc1 (stereo unspecified) | -3.7 | -26.4 | 0.4 | 57.8* | -0.6 | -0.5
COC(=O)c1cccc(Cn2nc(C)c([N+](=O)[O-])c2C)c1 | 20.3 | 9.2 | 11.7 | -0.3 | 7.8 | -0.2
CCN(CC)c1ccc2c(c1)OC(N)=C(C#N)C2c1cccnc1 (stereo unspecified) | 3.0 | -182.9 | -74.3 | 181.4* | 29.1 | -0.5
CCCc1cc(=O)oc2c(C)c(OCc3nn[nH]n3)ccc12 | 2.7 | 17.3 | 20.4 | -4.9 | -30.6 | 0.0
CSCCC(NC(=O)c1ccco1)C(=O)N1CC=C(c2ccccc2)CC1 (stereo unspecified) | 2.4 | -81.4 | 2.4 | 53.3* | 1.2 | -0.2
COc1ccc(Oc2nccc(-c3ccccc3)c2C#N)cc1 | -4.7 | 71.1* | 3.3 | -0.5 | -5.8 | 0.8
CCNC(=O)N(C)c1c(CC)nc2ccc(C(=O)Nc3cccc(OCC(=O)N(C)C)c3)cn12 | -1.4 | nt | -13.3 | nt | nt | 0.1
COc1cc(OC)cc(C(=O)NNC(=O)CCc2nc3ccccc3c(=O)[nH]2)c1 | 56.1* | -1.7 | -5.2 | -0.7 | 12.3 | -0.2
Clc1ccccc1N=Nc1ccccn1 | -2.4 | -42.8 | -10.0 | 63.2* | 90.6* | 0.4
COc1ccc(Cl)cc1C(=O)NNC(=O)c1nn(C)c(=O)c2ccccc12 | 30.5 | 6.4 | 6.2 | 0.0 | -1.6 | 0.4
O=C(c1ccccc1)N(c1ccccc1)C1C=CS(=O)(=O)C1 (stereo unspecified) | 11.9 | -0.8 | -8.5 | 1.7 | -4.6 | -0.1
COC(=O)CCN1CCC2CC1c1cc(Cl)ccc12 (stereo unspecified) | 10.3 | -1.8 | -5.4 | 2.2 | -11.3 | 0.2
O=C1C=C(Nc2ccc(F)cc2)c2ccccc2C1=O | -24.9 | 9.6 | 22.3 | -3.1 | 8.5 | 8.9*
COc1ccc(-c2nc3c(c(SCC(=O)Nc4cccc(O)c4)n2)Cc2c(CO)cnc(C)c2O3)cc1 | 65.9* | -4.2 | -8.6 | 2.5 | -4.2 | -0.1
CCCCC(=O)NC(c1ccc(N(CC)CC)cc1)c1ccc2cccnc2c1O (stereo unspecified) | 52.2* | 18.9 | -1.3 | -0.1 | -12.3 | 0.2
COc1ccc(C(=O)Nn2c(SCC(=O)c3ccccc3)nc3ccccc3c2=O)cc1 | -4.2 | -9.8 | -3.8 | 0.5 | -29.5 | 0.1
Cc1ccc(S(=O)(=O)c2nnn3c2nc(N2CCOCC2)c2ccccc23)cc1C | 12.5 | 55.4* | 40.7 | 0.6 | 0.6 | -0.2
SMILES | Cardio protect | CRFR2-BP antag | FAS TE block | CRFR2-BP ag | PfG6PD inh | aDG glyco act
Cc1ccc(-c2[nH]c3cc(C(=O)NCCCn4ccnc4)ccc3c(=O)c2O)cc1 | 3.4 | 7.2 | -27.8 | 9.5 | -14.4 | -0.1
Cc1noc(C)c1COC(=O)Cc1ccc(Cl)cc1 | -3.7 | 6.3 | 0.2 | -0.4 | 10.8 | 0.0
CN(C(=O)CSc1nc2c(c(=O)[nH]1)CCCC2)C1CCCCC1 | 62.6* | -3.3 | -1.3 | -1.3 | 7.7 | 0.1
CC(C)Cn1cnc2c(SCc3ccccc3)nc(N)nc21 | -0.2 | 67.7* | -8.7 | 1.6 | -2.8 | 0.2
CC(C)CCNc1nc(N)c([N+](=O)[O-])c(N2CCCCCC2)n1 | -18.3 | -11.3 | 11.9 | 0.1 | -13.7 | 0.7
CN(C(=O)COC(=O)c1cc2ccccc2cc1O)c1c(N)n(Cc2ccccc2)c(=O)[nH]c1=O | 3.7 | -17.2 | -1.5 | 0.4 | 12.3 | -0.1
CC(C)N(C(=O)[C@H]1C[C@H](CC(=O)NCCC2=CCCCC2)C(=O)N2CCc3c([nH]c4ccc(Cl)cc34)[C@]12C)C(C)C | -8.1 | 64.9* | 13.1 | -3.3 | 26.0 | 0.3
COCCn1c(-c2ccccc2)csc1=Nc1cccnc1 | -11.6 | 92.5* | 0.1 | -0.3 | -18.4 | 0.2
Oc1ccccc1CNc1cccc2cccnc12 | -15.2 | 30.9 | 6.7 | -2.2 | 19.7 | 0.3
Cc1cc(C)c(C#N)c(Oc2ccccc2Br)n1 | -5.5 | -17.2 | 20.0 | 0.6 | 5.5 | 0.0
CCCN1CCc2c(sc(NC(=O)c3ccc(S(=O)(=O)N(C)c4ccccc4)cc3)c2C(N)=O)C1 | 2.4 | -63.2 | -21.1 | 98.7* | 7.8 | 1.9
Cn1c(SCCC#N)nnc1-c1ccc(F)cc1 | -2.8 | nt | -4.4 | nt | nt | 0.0
O=C(COC(=O)c1ccc([N+](=O)[O-])cc1)Nc1ccccc1C(=O)NC1CC1 | -3.2 | 3.7 | -10.5 | 0.2 | -4.5 | -0.1
O=C(NCCCO)C(=O)Nc1cc2c3c(c1)CCN3C(=O)CC2 | -0.9 | 78.0* | -4.5 | -0.8 | 0.9 | -0.1
CC(NC(=S)NCc1ccccc1)C12CC3CC(CC(C3)C1)C2 (stereo unspecified) | 3.7 | -21.9 | -2.2 | 0.2 | 6.4 | -0.4
CCN1C(=O)[C@H]2[C@@H](c3ccc(-c4cccc(Cl)c4)c(OC)c3)N[C@@](CC(C)C)(C(=O)OC)[C@H]2C1=O | -10.0 | 5.0 | 44.4 | 2.4 | 27.1 | 0.4
CCOc1ccc(-n2c(SCc3ccc([N+](=O)[O-])cc3)nnc2-c2ccc(OC)cc2)cc1 | -1.9 | 52.6* | 35.8 | -0.7 | 20.4 | 0.3
CNC(=S)N(Cc1cccs1)Cc1cc2cc(OC)ccc2[nH]c1=O | 2.4 | -68.4 | -0.6 | -0.3 | 6.0 | 0.1
Cc1cc(F)ccc1S(=O)(=O)NCC1CC2CCC1C2 (stereo unspecified) | -10.4 | -92.6 | 8.2 | 87.5* | -7.9 | 0.0
CCC(Cc1ccccc1)NC(=O)C1=C(C)C(=O)OC12CCC(C)CC2 (stereo unspecified) | 0.6 | -19.4 | 2.6 | 4.9 | 12.3 | 0.0
